Cruzain inh noDet – blocks cruzain activity in detergent-free assay; purified cruzain, Z-FR-AMC fluorescence, no detergent; 200,000 tested, 2.3% active; P25779; Potency, µM, without a hit: max response, negative = inhibition, most hits filed as inhibitors; AID 1476;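 also: plate controls were enzyme without inhibitor for no effect and buffer without enzyme for full effect; nearly all actives have a fitted effect of over 40% in size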
Target sequence (P25779 123-467 limits assumed): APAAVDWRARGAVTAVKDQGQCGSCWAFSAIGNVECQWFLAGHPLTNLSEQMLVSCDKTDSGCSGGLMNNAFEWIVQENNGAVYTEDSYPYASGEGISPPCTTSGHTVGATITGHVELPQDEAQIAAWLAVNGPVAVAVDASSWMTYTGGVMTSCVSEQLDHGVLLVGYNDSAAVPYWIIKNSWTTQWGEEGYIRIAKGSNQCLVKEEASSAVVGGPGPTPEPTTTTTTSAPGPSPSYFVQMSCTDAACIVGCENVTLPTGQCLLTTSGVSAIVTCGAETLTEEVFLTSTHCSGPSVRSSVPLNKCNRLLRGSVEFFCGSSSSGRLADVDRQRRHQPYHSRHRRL
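Purified cruzain at 1.5 nM, pre-incubated 15 min with compound at room temperature in 100 mM sodium acetate pH 5.5, 5 mM DTT, 0.00005% Triton X-100. Reaction started with 2 uM Z-FR-AMC; AMC fluorescence increase over 60 s gives rate.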
Cruzain inh Det – inhibitors of Trypanosoma cruzi cruzain with detergent. P25779. purified cruzain, Z-FR-AMC fluorescence, 0.01% Triton. Potency, µM, for the others: max response, negative = inhibition, hits mostly inhibitors. 200,000 tested, 0.43% active. AID 1478;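 also: plate controls were neutral wells for no effect and buffer without enzyme for full effect; nearly all actives have a fitted effect of over 40% in size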
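Cruzain (1.5 nM) preincubated 15 min at RT with compound in 100 mM sodium acetate pH 5.5, 5 mM DTT, 0.01% Triton X-100. Reaction started with 2 uM Z-FR-AMC; AMC fluorescence (ex 360/em 450 nm) change over 60 s gave rate.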
Starred values were filed as active, the others as inactive; ? = inconclusive. The list is not random: actives were taken first. Their share in the collection is about 2.4%. Calls follow the shape of the dose curve; as a rule, active = well fitted curve in the direction sought with a large enough effect; inconclusive = small, poorly fitted or top-dose-only effect, or another doubt; inactive = no such curve, though single readings can be large; an effect the other way counts as inactive or inconclusive. Potency is read from the fitted curve at half-maximal effect.

SMILES | Cruzain inh noDet | Cruzain inh Det
COc1cc2ccccc2cc1C(=O)Nc1ccc2oc(-c3cccc(C)c3)nc2c1 | -4% | 2%
COc1cc2ccccc2cc1C(=O)Nc1ccccc1N1CCN(S(C)(=O)=O)CC1 | 25µM* | -6%
O=C(/C=C1\SC(=O)N(CC(=O)Nc2ccc(Cl)cc2)C1=O)Nc1ccc(F)cc1 | ? | -3%
N#C/C(=C\c1ccc(-c2ccc(Br)cc2)o1)C(=O)Nc1ccccc1O | 15% | 0%
Fc1ccc(CNc2ncnc3onc(-c4ccc(F)cc4)c23)cc1 | -9% | -6%
O=C(Nc1nnc(SCc2ccc(Cl)cc2)s1)c1ccco1 | ? | 6%
Cc1cc(C)nc(Nc2ccc(N3CCOCC3)cc2)n1 | ? | 0%
CCOc1ccccc1C(=O)Nc1nc2c(s1)CC(C)CC2 (stereo not given) | 1% | -7%
COc1cccc(C(=O)Nc2ccc3nc(SCc4ccc(C)cc4)sc3c2)c1 | -19% | -2%
Cc1cccc(Nc2nnc(SCC(=O)NC(=O)Nc3ccc4c(c3)OCCO4)s2)c1 | 16µM* | -2%
COc1ccc(CCC(=O)NCc2nc3cccnc3n2Cc2ccc(OC)cc2)cc1 | 5% | -3%
O=C(C(Cc1ccccc1)N1C(=O)C2C3C=CC(C3)C2C1=O)N1CCCCCC1 (stereo not given) | 16% | -1%
CCOc1ccc(CCNC(=O)c2ccc3c(c2)c(C)c(C)n3Cc2ccccc2)cc1OCC | ? | 0%
CCc1cccc(C)c1NC(=O)C(CC)Sc1nncn2c1cc1occc12 (stereo not given) | 14% | -4%
CC1CCc2c(sc(NC(=O)Cn3nc(C(F)(F)F)c4c3CCCCC4)c2C#N)C1 (stereo not given) | 20µM* | 2%
Cc1ccc2nc(/C(C#N)=C\c3cc(C)n(-c4cccc([N+](=O)[O-])c4)c3C)[nH]c2c1 | 25µM* | 4%
O=C(c1ccc2c(c1)OCCO2)N(Cc1cccnc1)c1nc2c(Cl)cccc2s1 | 2% | 0%
Cc1ccc(N(Cc2cccs2)C(=O)COc2ccccc2[N+](=O)[O-])cc1 | -9% | -7%
O=C(N/N=C\c1ccc(OC(=O)c2cccs2)cc1)c1ccc(Cl)cc1 | 10µM* | -21%
Cc1ccc2ncc(C(=O)NCc3ccccc3Cl)c(=O)n2c1 | 2% | -4%
CN(C)CCCn1cnc2cc(Cl)c(Cl)cc21 | 0% | -6%
CCOc1ccccc1CNC(=O)c1cc2oc3ccccc3c2n1CC | 32µM* | -17%
Cc1ccc(NC(=O)CC2Nc3ccccc3NC2=O)cc1Cl (stereo not given) | 25µM* | ?
CN(C)CC/C=C1/c2ccccc2Sc2c(O)cc(Cl)cc21 | 25µM* | -15%
O=C1/C(=C\c2ccccc2)CCc2c1[nH]c1ccccc21 | ? | -1%
SMILES | Cruzain inh noDet | Cruzain inh Det
Cc1ccc2onc(CC(=O)N3CCN(c4ccc(F)cc4)CC3)c2c1 | 25µM* | 28µM*
COc1ccc(Nc2ncc3c(n2)CCN(Cc2ccccc2C)C3)c(OC)c1 | 4% | -1%
O=C(CSc1nc(-c2ccccc2)c(-c2ccccc2)o1)Nc1nnc(-c2ccccc2)s1 | 10µM* | -4%
CC(C)C[C@@H](CC(=O)N[C@@H](CCC(=O)O)CC(=O)O)NC(=O)[C@@H]1CNCC[C@H]1NC(=O)C[C@H](CCCN)NC(=O)C[C@H](Cc1c[nH]c2ccccc12)NC(=O)[C@@H]1CCCC[C@H]1N | -10% | -4%
Cc1ccc(CNC(=O)c2cc(=O)c3cc(C)c(C)cc3o2)cc1 | -14% | -3%
COc1cc(OC)cc(C(=O)Oc2ccc(/C=N/Nc3nc4ccccc4s3)cc2OC)c1 | 13µM* | -7%
CCCCCC(=O)Nc1nc(C)c(-c2csc(Nc3ccccc3OC)n2)s1 | 13µM* | -2%
COCCCNC(=O)c1sc2nc3n(c(=O)c2c1C)CCC3 | 10% | -4%
Cc1ccccc1C(=O)Nc1ccc2nc(SCC(=O)N3CCc4ccccc43)sc2c1 | 10µM* | -1%
O=C(c1ccccc1)[C@H]1[C@H](c2ccccc2[N+](=O)[O-])N1C1CCCCC1 (stereo not given in full) | -3% | 1%
O=C(NCc1ccc2c(c1)OCO2)O[C@@H]1C(=O)c2cc(Br)ccc2O[C@H]1c1ccc2c(c1)OCO2 | -1% | -4%
COc1cccc(C(=O)NCC(c2ccc(N(C)C)cc2)N2CCCC2)c1OC (stereo not given) | 17% | -1%
Cc1c(N=Cc2cccs2)c(=O)n(-c2ccccc2)n1C | -9% | 4%
COc1ccc(C(=O)Nc2cc(Cl)ccc2Cl)c(OC)n1 | -17% | 1%
CN(C)C(=O)c1ccc(-c2ccc3ncnc(N(C)C)c3c2)cc1 | -4% | 5%
N#C/C(=C\c1cn(Cc2cccc(F)c2)c2ccccc12)C(=O)NCc1ccco1 | -5% | -6%
O=C(Nc1nc(-c2ccc(S(=O)(=O)N3CCCC3)cc2)cs1)c1cccs1 | -27% | -5%
CCc1ccc(-n2c(=O)c3sc4ccccc4c3n(CC(=O)NCc3ccccc3)c2=O)cc1 | 11% | 1%
O=C(CCCn1c(=O)c2ccccc2n(CC(=O)Nc2ccc(F)cc2F)c1=O)NCc1ccccc1Cl | -11% | -4%
CNC(=O)c1cc2c(=O)n3cccc(C)c3nc2n(C(C)C)c1=N | ? | 25µM*
COCCNc1ccc(-c2nc(-c3ccco3)no2)cc1[N+](=O)[O-] | 3.2µM* | -3%
Clc1ccc(-c2nnc(SCc3nc4ccccc4[nH]3)o2)c(Cl)c1 | 3% | 6.3µM*
CCOCCCn1c(=N)c(C(=O)NC2CCCCC2)cc2c(=O)n3ccccc3nc21 | 0% | -11%
CC(=O)c1cccc(NC(=O)C(OC(=O)c2cccc(S(=O)(=O)N(C)c3ccccc3)c2)c2ccccc2)c1 (stereo not given) | 25µM* | -1%
Cc1nnc(SCC(=O)N2CC(=O)Nc3ccccc32)n1C | -12% | 1%
SMILES | Cruzain inh noDet | Cruzain inh Det
Cn1c(=O)c2c(nc(N/N=C/c3ccc(OC(=O)c4ccco4)cc3)n2Cc2ccccc2Cl)n(C)c1=O | 32µM* | ?
O=S(=O)(c1ccccc1C(F)(F)F)N1CCN(S(=O)(=O)c2ccccc2C(F)(F)F)CC1 | 20µM* | 3%
COc1ccc2c(c1)-c1nc(NC(=O)c3ccc(OC)c(Br)c3)sc1CC2 | 10µM* | -8%
Cc1nc2nc(CNC(=O)OC(C)(C)C)nn2c(C)c1CCC(=O)NCc1ccccc1Cl | 1% | -2%
Cc1cccn2c(=O)c3cc(C#N)c(=O)n(-c4nnc(SCc5ccc(Cl)cc5)s4)c3nc12 | 20µM* | -6%
CCOc1ccc2nc(/N=C/c3nc(-c4ccc(Br)cc4)oc3O)sc2c1 | 7.9µM* | 2%
CN(C)c1ccc(C2N([C@H](C#N)c3ccc(N(C)C)cc3)CCCN2[C@@H](C#N)c2ccc(N(C)C)cc2)cc1 (stereo not given in full) | -5% | 2%
Cc1cc(NCc2ccccc2Cl)n2cnnc2n1 | 4% | -5%
Cc1ccc(S(=O)(=O)Nc2cc3c(C(=O)OCc4ccccc4)c(C)oc3c3ccccc23)c(C)c1 | 5µM* | -1%
Cc1ccc(C)c2c1[nH]c1ccccc12 | 9% | -11%
CCN(Cc1cc(Cl)cc(C)c1O)Cc1c(O)ccc2ccccc12 | 0% | 7%
CC(C)C1O[C@H](/C=C\c2ccccc2)OCC1(C)C (stereo not given in full) | -2% | -1%
Brc1cccc(-c2nnc(SCc3nc4ccccc4[nH]3)o2)c1 | 13µM* | 14µM*
COc1cc(-c2noc(-c3ccc(N(C)C)c([N+](=O)[O-])c3)n2)cc(OC)c1OC | 25µM* | -7%
Cc1nn(C)c(C)c1CNC(=O)c1cc2n(n1)C(C(F)(F)F)CC(c1cccs1)N2 (stereo not given) | ? | -3%

Bioassay records deposited in PubChem by National Center for Advancing Translational Sciences (NCATS).
